PubChem BioAssay (NCATS)
Inconclusive results are not listed. Active and inactive are the calls of the source. The call rests on the fitted dose curve; in most records, active means well fitted cell-killing curve with a large enough effect; inconclusive means small, poorly fitted or top-dose-only effect, or effect the other way; inactive means no such curve, though single readings can be large or run the other way.

Experiment: Quantitative High-Throughput drug screen in 47 multiple myeloma cell lines against the NCATS MIPE library collection: JJN3_DSMZ cell viability assay (AID 1918966; further: nearly all actives have a fitted effect of over 50% in size)
Settings: JJN3 myeloma cells viability, CellTiter-Glo ATP, 48 h; series mostly up to 45.8 µM; viability, % of DMSO: at the top concentration
Text: PI: Beverly A. Mock Ph.D.
Laboratory of Cancer Biology and Genetics,
Center for Cancer Research, National Cancer Institute,
National Institute of Health, Bethesda, Maryland
Drug resistance and disease progression are common in multiple myeloma (MM) patients, underscoring the need for new therapeutic combinations. […] We hypothesized that effective combinations would reduce MYC expression and enhance p16 activity. […] These preclinical data identify potentially useful drug combinations for evaluation in drug-resistant MM and reveal potential mechanisms of combined drug sensitivity.
Described herein is the primary MIPE qHTS used to cherrypick compounds. Validated compounds were then further tested for potential synergistic activiy.
[1] Peat TJ, Gaikwad SM, Dubois W, Gyabaah-Kessie N, Zhang S, Gorjifard S, Phyo Z, Andres M, Hughitt VK, Simpson RM, Miller MA, Girvin AT, Taylor A, Williams D, D'Antonio N, Zhang Y, Rajagopalan A, Flietner E, Wilson K, Zhang X, Shinn P, Klumpp-Thomas C, McKnight C, Itkin Z, Chen L, Kazandijian D, Zhang J, Michalowski AM, Simmons JK, Keats J, Thomas CJ, Mock BA. Drug combinations identified by high-throughput screening promote cell cycle transition and upregulate Smad pathways in myeloma. Cancer Lett. 2023 Aug 1;568:216284. doi: 10.1016/j.canlet.2023.216284. Epub 2023 Jun 24. PMID: 37356470; PMCID: PMC10408729.
SEQUENCE No. (e.g., 1, 2, 3, etc.); […] (e.g., Cells, Incubation, Reagent, etc.); VALUE and DESCRIPTION.
1; Cells; 5 uL; white, solid bottom 1536-well Greiner assay plate.
2; Compounds; 23 nL; Kalypsis pin tool (Wako USA) equipped with a 1536-well pin head to transfer to the assay plates.
3; Incubation; 48 hours; 37C incubation.
4; Reagent;5uL; CellTiter Glo (Promega).
5; Detector; 425V; Luminescence; Viewlux PerkinElmer.
NOTES (numbers refer to Sequence numbers above)
1. The cell-based screening methods employed in this study were like those previously published. Briefly, the corresponding myeloma cell lines were screened in 1,536-well plates with 500 cells, 5-uL per well for inhibition of cell viability (assessed by measuring ATP levels with CellTiterGlo).
2. NCATS MIPE 4.0 library of approved and investigational drugs were added using the Kalypsis pin tool. Wells treated with DMSO only for 100% viability and media only wells for 0% viability were used as controls.
3. The assay plates were covered and incubated for 48 hours in a 37C, 5% CO2 incubator with controlled humidity.
4. After 48 hours, CellTilter-GloTM luminescent substrate mix (Promega) reagent was added to the assay plate and plates we incubated for 5 min at room temperature.
5. Signal was measured as median relative luminescence units on a ViewLux (PerkinElmer) multiplate reader.
[1] Heske CM, Davis MI, Baumgart JT, Wilson K, Gormally MV, Chen L, Zhang X, Ceribelli M, Duveau DY, Guha R, Ferrer M, Arnaldez FI, Ji J, Tran HL, Zhang Y, Mendoza A, Helman LJ, Thomas CJ. Matrix Screen Identifies Synergistic Combination of PARP Inhibitors and Nicotinamide Phosphoribosyltransferase (NAMPT) Inhibitors in Ewing Sarcoma. Clin Cancer Res. 2017 Dec 1;23(23):7301-7311. doi: 10.1158/1078-0432.CCR-17-1121. Epub 2017 Sep 12. PMID: 28899971; PMCID: PMC6636827.
Potency means the concentration at half of the fitted maximal effect.

Q: For `COc1ccc(CC2=NN3C([C@@H](CCc4ccccc4)[C@@H](C)O)=NC(C)C3C(=O)N2)cc1OC` (stereo not given in full), which “viability, % of DMSO” value is on record?
A: The value was 123% (inactive).

Q: Which Potency does the source give for `CCCn1c(=O)c2[nH]c(C34CC5CC3C[C@@H](C5)C4)nc2n(CCC)c1=O` here?
A: The Potency was 13.2 µM (active).

Q: With `CC(C)(N)C(=O)N[C@H](COCc1ccccc1)C(=O)N1CCC2(CC1)CN(S(C)(=O)=O)c1ccccc12` as the compound, how does the Potency read?
A: Its Potency is 3.72 µM (active).

Q: For `COc1ccc(-c2ccc3c(N4CCOCC4)nc(N4C[C@@H](C)O[C@@H](C)C4)nc3n2)cc1CO`, which Potency is on record?
A: The Potency was 1.87 µM (active).

Q: Which Potency does the source give for `Cc1cccc(-c2[nH]c(C(C)(C)C)nc2-c2ccc3nccnc3c2)n1` here?
A: Its Potency is 18.7 µM (active).

Q: With `NCCCC(N)(C(=O)O)C(F)F` (stereo not given) as the compound, how does the Potency read?
A: Its Potency is 20.9 µM (active).

Q: For `CC[C@H](Nc1ncnc2nc[nH]c12)c1nc2cccc(F)c2c(=O)n1-c1ccccc1`, which Potency is on record?
A: The Potency was 10.5 µM (active).

Q: For `Oc1cccc(-c2nc(N3CCOCC3)c3oc4ncccc4c3n2)c1`, which Potency is on record?
A: Its Potency is 0.108 µM (active).

Q: For `NCCc1ccc(O)c(O)c1`, which Potency is on record?
A: The Potency was 20.9 µM (active).

Q: With `COc1ccccc1[C@H](c1cccc2ccccc12)[C@@](C)(C#N)C(=O)N1CCC(c2cccc(C(F)(F)F)c2)CC1` as the compound, how does the Potency read?
A: Its Potency is 6.62 µM (active).

Q: Which Potency does the source give for `O=NN(CCCl)C(=O)NCCCl` here?
A: The Potency was 0.148 µM (active).

Q: With `Cc1cc(C=c2sc3nc4ccccc4n3c2=O)c(C)n1-c1ccccc1` as the compound, how does the Potency read?
A: The Potency was 4.18 µM (active).

Q: For `CC1(C)Cc2c(-c3ccccc3)c(-c3ccc(Cl)cc3)c(CC(=O)O)n2C1`, which Potency is on record?
A: The Potency was 20.9 µM (active).

Q: With `CS(=O)(=O)c1ccc(C(=O)Nc2ccc(Cl)c(-c3ccccn3)c2)c(Cl)c1` as the compound, how does the “viability, % of DMSO” value read?
A: Its value is 144% (inactive).

Q: Which “viability, % of DMSO” value does the source give for `CCOc1ccc(Cc2cc([C@@H]3O[C@H](CO)[C@@H](O)[C@H](O)[C@@H]3O)ccc2Cl)cc1` here?
A: Its value is 133% (inactive).

Q: Which Potency does the source give for `Nc1nc2[nH]cc(CCc3ccc(C(=O)N[C@@H](CCC(=O)O)C(=O)O)cc3)c2c(=O)[nH]1` here?
A: The Potency was 9.35 µM (active).

Q: With `COc1cccc2cc(-c3nc(C4CCC(C(=O)O)CC4)n4ncnc(N)c34)[nH]c12` (stereo not given) as the compound, how does the Potency read?
A: The Potency was 1.05 µM (active).

Q: For `Oc1ccc(C2CNCCc3c2cc(O)c(O)c3Cl)cc1` (stereo not given), which “viability, % of DMSO” value is on record?
A: The value was 89.2% (inactive).

Q: Which Potency does the source give for `CO[C@@H]1[C@H](N(C)C(=O)c2ccccc2)C[C@H]2O[C@]1(C)n1c3ccccc3c3c4c(c5c6ccccc6n2c5c31)C(=O)NC4` here?
A: The Potency was 4.18 µM (active).

Q: For `CCN(CC)CCCC(C)Nc1ccnc2cc(Cl)ccc12` (stereo not given), which “viability, % of DMSO” value is on record?
A: The value was 93% (inactive).

Q: Which Potency does the source give for `Cc1cn[nH]c1` here?
A: The Potency was 1.48 µM (active).

Q: For `CCOC(=O)C1=C[C@]2(CC)CCCN3CCc4c(n1c1ccccc41)[C@@H]32`, which Potency is on record?
A: Its Potency is 18.7 µM (active).

Q: Which Potency does the source give for `O=C1[C@H](Cc2ccc(O)cc2)N2C(=O)CCN(C(=O)NCc3ccccc3)[C@H]2CN1Cc1cccc2ccccc12` here?
A: The Potency was 7.43 µM (active).

Q: Which “viability, % of DMSO” value does the source give for `CC1(C)SCCN(S(=O)(=O)c2ccc(OCC#CCO)cc2)[C@@H]1C(=O)NO` here?
A: The value was 123% (inactive).

Q: Which “viability, % of DMSO” value does the source give for `NC(=O)c1cnccn1` here?
A: Its value is 154% (inactive).

Q: For `Nc1nc2ccc(OC(F)(F)F)cc2s1`, which Potency is on record?
A: The Potency was 16.6 µM (active).

Q: Which Potency does the source give for `CN(C)c1ccc(C2Nc3ccc4ccccc4c3C3=C2C(=O)CC(C)(C)C3)cc1Br` (stereo not given) here?
A: Its Potency is 11.8 µM (active).

Q: With `Cc1cc(Nc2nc(N[C@@H](C)c3ncc(F)cn3)ncc2Cl)n[nH]1` as the compound, how does the Potency read?
A: Its Potency is 18.7 µM (active).

Q: With `Cc1oncc1C(=O)Nc1ccc(C(F)(F)F)cc1` as the compound, how does the “viability, % of DMSO” value read?
A: The value was 123% (inactive).

Q: Which “viability, % of DMSO” value does the source give for `N[C@@H]1CONC1=O` here?
A: The value was 149% (inactive).

Q: For `CCCc1nn(C)c2c(=O)[nH]c(-c3cc(S(=O)(=O)N4CCN(C)CC4)ccc3OCC)nc12`, which Potency is on record?
A: The Potency was 18.7 µM (active).

Q: With `COc1ccc(-c2ccc3c(N4CCOC[C@H]4C)nc(N4CCOC[C@H]4C)nc3n2)cc1CO` as the compound, how does the Potency read?
A: Its Potency is 0.0132 µM (active).

Q: For `O=C(Nc1nc2ccccc2n1CCN1CCOCC1)c1cccc([N+](=O)[O-])c1`, which Potency is on record?
A: Its Potency is 20.9 µM (active).

Q: For `NC[C@H](O)c1ccc(O)c(O)c1`, which Potency is on record?
A: Its Potency is 4.18 µM (active).

Q: For `Cn1cc(-c2ccc3nnc(C(F)(F)c4ccc5ncccc5c4)n3n2)cn1`, which Potency is on record?
A: Its Potency is 0.0264 µM (active).

Q: For `O=C1CCCC2=C1C(c1[nH]ncc1Cl)N=C(Nc1nc3ccccc3o1)N2` (stereo not given), which Potency is on record?
A: The Potency was 5.26 µM (active).

Q: With `CC(C)(C)OC(=O)CN(Cc1ccc(Cl)cc1)Cc1ccc([N+](=O)[O-])s1` as the compound, how does the Potency read?
A: Its Potency is 10.5 µM (active).

Q: Which Potency does the source give for `CN(C)c1ccc(Nc2nc(N)n(C(=O)c3c(F)cccc3F)n2)cc1` here?
A: Its Potency is 20.9 µM (active).

Q: Which “viability, % of DMSO” value does the source give for `COc1cc(Nc2ncc3c(n2)-c2ccc(Cl)cc2C(c2c(F)cccc2OC)=NC3)ccc1C(=O)O` here?
A: Its value is 106% (inactive).

Q: Which Potency does the source give for `COCC(=O)NCC=Cc1ccc2ncnc(Nc3ccc(Oc4ccc(C)nc4)c(C)c3)c2c1` here?
A: Its Potency is 23.5 µM (active).
